According to PubChem BioAssay AID624126 (The Scripps Research Institute Molecular Screening Center, 2012):
In all, about 360,000 compounds went through this assay and about 1,400 (0.39%) were called active. This excerpt belongs to a sample that is enriched for actives. Values without a mark were called inactive.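 Rule for the calls: active = activation above its plate's cutoff, the mean activation of sample wells plus 3 SD; inactive = the rest.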

Each compound was assayed against Muscarinic acetylcholine receptor M4 (Homo sapiens) (UniProt P08173) (assay: CHRM4 PAMs potentiating acetylcholine calcium signal – CHO-K1 cells, Fluo-8 calcium fluorescence, primary screen (AID 624126)). Details: CHO-K1 hM4/Gqi5, Fluo-8 calcium fluorescence, ACh EC20; at 3 µM; stronger effect = higher value; 0% = ACh EC20, 100% = maximal ACh.
Chain of Muscarinic acetylcholine receptor M4 (Homo sapiens) (P08173 whole entry, looked up): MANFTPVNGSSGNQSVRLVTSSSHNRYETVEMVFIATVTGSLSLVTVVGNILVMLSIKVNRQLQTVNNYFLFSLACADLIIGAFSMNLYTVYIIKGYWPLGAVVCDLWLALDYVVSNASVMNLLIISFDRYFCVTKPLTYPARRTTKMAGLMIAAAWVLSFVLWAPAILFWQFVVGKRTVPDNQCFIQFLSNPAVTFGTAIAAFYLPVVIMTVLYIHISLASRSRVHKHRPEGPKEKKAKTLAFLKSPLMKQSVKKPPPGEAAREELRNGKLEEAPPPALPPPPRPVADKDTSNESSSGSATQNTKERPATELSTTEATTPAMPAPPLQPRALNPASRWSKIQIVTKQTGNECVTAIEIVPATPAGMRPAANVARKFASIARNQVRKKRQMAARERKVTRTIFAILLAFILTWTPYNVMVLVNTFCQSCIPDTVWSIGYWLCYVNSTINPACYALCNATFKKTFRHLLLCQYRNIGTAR
C=CCOc1ccc(/C=C/C(=O)OC(C)C(=O)Nc2ccc(NC(C)=O)cc2)cc1 (stereo not given) was tested, and the activation was 0.99%.
Compound CN1CCN(C(=O)N2c3ccccc3CCc3ccccc32)CC1 has an activation of -20.3%.
With O=C(CN1CCCC1)Nc1sc2c(c1C(=O)Nc1ccccc1)CCCC2 the activation was 0.04%.
In the case of Cc1c(C(=O)c2cccc([N+](=O)[O-])c2)c2ccccn2c1CCC#N, the activation is reported as -5.93%.
With Cc1cc(C)nc(NC(=O)c2cccc([N+](=O)[O-])c2)c1 the activation was 31.6% (active).
CC(C)N=C1CCCC1C(=S)SSC(=S)C1CCCC1=NC(C)C (stereo not given) showed an activation of 7.38%.
CCc1ccccc1OCC(=O)Nc1ccc2c(c1)OCCO2 gave an activation of -2.66%.
COc1ccc(/C(N)=N/OC(=O)CCCc2ccccc2)cc1 showed an activation of 1.71%.
With COC(=O)CSc1ncnc2c1cnn2-c1ccc(C)cc1C the activation was 1.46%.
In the case of COCCNc1ncnc2c1ncn2[C@H]1CN(Cc2ccc(OC)cc2)C[C@@H](CO)O1, the activation is reported as 16.3% (active).
Compound CC(NS(=O)(=O)c1ccc(OCC(=O)N2CCCC2)cc1)c1ccccc1 (stereo not given) has an activation of 1.05%.
Work on CCOC(=O)c1ccc(S(=O)(=O)N(CCO)Cc2cc3cc(OC)c(OC)cc3[nH]c2=O)cc1 yielded an activation of -7.09%.
Work on CCOc1ccc(S(=O)(=O)Nc2cccc(C(=O)NCC3(N4CCCCC4)CCCCC3)c2)cc1 yielded an activation of -3.09%.
With OCCCNc1nccc(-c2cc(Nc3cccc(Cl)c3)ncn2)n1 the activation was 4.57%.
Work on O=C(CSc1nnnn1-c1ccccc1)NCc1ccco1 yielded an activation of -4.53%.
For CN1CCN(c2cc3c(cc2F)c(=O)c(C(=O)O)cn3CCF)CC1, the activation was 8.31%.
COc1ccc(CCNC(=O)CCn2c(=O)oc3ccccc32)cc1OC gave an activation of 5.54%.
O=S(=O)(Nc1ncccn1)c1ccc(NS(=O)(=O)c2cccc(Cl)c2Cl)cc1 was tested, and the activation was 3.83%.
In the case of O=C(c1ccccc1)N1CCN(c2ccc([N+](=O)[O-])c(NCc3ccco3)c2)CC1, the activation is reported as 21.4% (active).
With CN(CC(=O)NCc1ccc2c(c1)OCO2)CC(=O)Nc1ccc(F)c(F)c1F the activation was -5.56%.
In the case of CCc1ccc(NC(=O)CSc2nnc(-c3cnccn3)n2Cc2ccco2)cc1, the activation is reported as -2.71%.
For O=C(Nc1ccc2c(c1)OCCO2)C(C1CC1)N1CCC(Cc2ccccc2)CC1 (stereo not given), the activation was -15.2%.
In the case of CCCCNC(=O)c1cn(CC)c2cc(N3CCN(C(=O)c4ccco4)CC3)c(F)cc2c1=O, the activation is reported as 18% (active).
In the case of Cc1cc(=O)[nH]c(N/N=C/c2ccc3c(c2)OCCO3)n1, the activation is reported as 31.5% (active).
CC1=NN(C(=O)CCCc2ccccc2)C(O)(C(F)(F)F)C1 (stereo not given) gave an activation of 9.78%.
With O=C(Nc1ccccc1Cl)c1ccccc1S(=O)(=O)c1ccccc1[N+](=O)[O-] the activation was 24.3% (active).
O=C(NC1CCCCC1)C1CCCN(S(=O)(=O)c2ccc(Br)s2)C1 (stereo not given) gave an activation of -0.65%.
For CC(C)c1cccc(C(C)C)c1Nc1cn[nH]c1, the activation was 28.5% (active).
Cc1cc(C)c(S(=O)(=O)NCCCN2CCOCC2)cc1Br showed an activation of -4.24%.
Cc1ccc(SCC2=NNC(=O)C2)cc1 was tested, and the activation was -0.52%.
Work on CCN(CC(=O)NCc1cccs1)C(=O)c1ccccc1F yielded an activation of 0.45%.
With Cc1ccc(S(=O)(=O)N(C)C)cc1NC(=O)C(C)OC(=O)c1ccc2ccccc2n1 (stereo not given) the activation was 21.1%.
Compound O=C(Cc1ccc(S(=O)(=O)N2CCOCC2)s1)Nc1ccc(Br)c(C(F)(F)F)c1 has an activation of -10.2%.
Compound Cc1ccc(S(=O)(=O)N2CCN(C(=O)COC(=O)c3c(C)cc(C)cc3C)CC2)c(C)c1 has an activation of -3.37%.
With CSc1ncccc1C(=O)Nc1cccc(S(=O)(=O)N2CCOCC2)c1 the activation was 7.64%.
O=C1NC[C@@H](c2ccccc2)OC(=O)[C@H](Cc2ccc(F)cc2)CC/C=C/C[C@H]1CC(=O)N(CCO)Cc1ccccc1 showed an activation of -11.5%.
Cc1cc(=O)[nH]c(Nc2cccc(Br)c2)n1 showed an activation of -7.26%.
With CC1COc2ccccc2N1C(=O)c1cccnc1Cl (stereo not given) the activation was -13.4%.
In the case of COC(=O)c1ccccc1NC(=O)Cn1nc(C(F)(F)F)c2c1CCC2, the activation is reported as -1.81%.
O=C(Nc1ccc(C2CC2(Cl)Cl)cc1)c1cccc([N+](=O)[O-])c1 (stereo not given) showed an activation of -15.5%.
With COc1ccc(-n2c(C)cc(C(=O)CN3C(=O)NC4(CCc5ccccc54)C3=O)c2C)cc1 (stereo not given) the activation was -7.44%.
COc1cccc(NC(=O)Cn2c3ccccc3c3nc4n(c(=O)c32)CCS4)c1 was tested, and the activation was 7.32%.
COc1ccc(CCNC(=O)COC(=O)c2ncc(Cl)c(Cl)c2Cl)cc1OC gave an activation of 0.15%.
Work on CC[C@]1(O)CC2CN(CCc3c([nH]c4ccccc34)[C@@](C(=O)OC)(c3cc4c(cc3OC)N(C=O)[C@H]3[C@@](O)(C(=O)OC)[C@H](OC(C)=O)[C@]5(CC)C=CCN6CC[C@]43[C@@H]65)C2)C1 (stereo not given in full) yielded an activation of -0.6%.
With CCOc1ncccc1C(=O)Nc1ccc2c(c1)OCCO2 the activation was -0.95%.
